Compound activity as filed in PubChem BioAssay.
KCNH2 3.1 inh: inhibitors of human KCNH2 3.1 potassium channel isoform | U2OS KCNH2 3.1, thallium flux FluxOr; stronger effect = lower value | activity change, % (tested at about 1.8 µM) | 340,000 compounds, 0.95% hits;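 active means maximum activity change below -70%; inconclusive means maximum activity change from -70% to -50%; inactive means maximum activity change above -50%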;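 further: thallium influx rate constant from kinetic fluorescence after stimulation buffer; on the % scale 0 is the no-effect control and ±100 the full control effect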
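Kinetic fluorescence (2 min after stimulation buffer) measures Tl+ influx through KCNH2 3.1 expressed by viral transduction in U2OS cells; the rate constant is normalized against DMSO controls serving as positive and negative references.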
MCF10A rereplic: induces DNA re-replication in MCF 10a normal breast cells. 350,000 compounds, 2.9% hits. Potency, µM (top dose mostly 46.1 µM), inactives show at the top dose activity, positive = re-replication, usual class: activators. MCF 10A DNA re-replication, Hoechst nuclear intensity, 48 h; further: potency means the concentration at half of the fitted maximal effect; % of control where 0% means no effect; nearly all actives have a fitted effect of over 50% in size
KCNH2 WT inh: inhibitors of human wildtype KCNH2 potassium channel. Q12809. U2OS, BacMam KCNH2, thallium flux FluxOr; stronger effect = lower value. activity change, % at 1.84 µM. 340,000 compounds, 0.37% hits. AID 720551;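 active means maximum activity change below -70%; inconclusive means maximum activity change between -70% and -50%; inactive means maximum activity change above -50%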; further: on the % scale 0 is the no-effect control and ±100 the full control effect
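U2OS cells were transduced with wild-type KCNH2 virus (2.03 x 10^8 / mL) for 4 h at room temperature, then cultured overnight at 37 C. Thallium flux was read with FluxOr dye. Rate constants were normalized to DMSO controls.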
KB-V1 cytotox: kills drug-selected multidrug resistant KB-V1 cells; AID 1347076; 400,000 compounds, 3.4% hits; KB-V1 MDR cells viability, CellTiter-Glo, 72 h; Potency, µM (series often up to 46.1 µM), usual class: cytotoxic; further: potency means the concentration at half of the fitted maximal effect; on the % scale 0 is the no-effect control and ±100 the full control effect; nearly all actives have a fitted effect of over 60% in size
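Luminescent ATP read-out (CellTiter-Glo, 10 min) measures survival of drug-selected KB-V1 MDR cells after 72 h, 37 degrees C compound exposure. Medium: phenol-red-free DMEM, 10% FBS. Values from fitted concentration-response curves.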
KB-3-1 tox: kills parental KB-3-1 adenocarcinoma cells; 400,000 compounds, 1.4% hits; KB-3-1 viability, CellTiter-Glo ATP luminescence, 72 h; Potency, µM (highest dose often 46.1 µM), usual class: cytotoxic; further: potency means the concentration at half of the fitted maximal effect; on the % scale 0 is the no-effect control and ±100 the full control effect; nearly all actives have a fitted effect of over 60% in size
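Screening of KB-3-1 cells (DMEM, 10% FBS, phenol-red free) ran from lowest to highest compound concentration; after 72 h at 37 °C viability was read luminescently and curves fitted.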
SW480 rerep: inducers of DNA re-replication in SW480 colon cancer cells; SW480 DNA re-replication, Hoechst DNA content imaging, 48 h; AID 624297; 340,000 compounds, 1.8% hits; Potency, µM (titrated, usually from 46.1 µM), inactives show at the top dose re-replication activation, hits mostly activators; further: potency means the concentration at half of the fitted maximal effect; % of control where 0% means no effect; nearly all actives have a fitted effect of over 55% in size
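Cells (250 per well) received 23 nL compound or DMSO by pin tool and were kept 48 hr at 37 C, 5% CO2. Nuclei were then stained with Hoechst for 40 min and scanned for DNA content.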
Starred values were filed as active, the others as inactive; i = inactive; u = inconclusive; x = no result shown. An excerpt weighted towards active compounds, which were near 7.6% of everything screened. Unless noted, the call rests on the fitted dose curve; in most records, active means well fitted curve in the direction sought with a large enough effect; inconclusive means small, poorly fitted or top-dose-only effect, or another doubt; inactive means no such curve, though single readings can be large; an effect the other way counts as inactive or inconclusive.

SMILES	KCNH2 3.1 inh	MCF10A rereplic	KCNH2 WT inh	KB-V1 cytotox	KB-3-1 tox	SW480 rerep
CC(=O)O[C@@]1(C)C[C@@H](O)[C@]2(O)C=CO[C@@H](O[C@@H]3O[C@H](CO)[C@@H](O)[C@H](O)[C@H]3O)[C@@H]21	2.9	-27.8%	-8.4	i	i	-5.4%
Cc1ccc(N=c2oc3cc(O)ccc3cc2C(N)=O)cc1	-14.7	9.2µM*	8.6	i	i	16.4µM*
CS(=O)(=O)N(CC(=O)N1CCN(c2ccccc2F)CC1)c1ccc2c(c1)OCCO2	9.5	1.6%	1.9	u	i	0.4%
CCc1ccc(NC(=O)c2cnn3c(C)cc(C)nc23)cc1	x	x	x	u	i	x
O=C(Cn1cncn1)N/N=C/c1cccnc1	-5.0	-5.5%	3.8	i	i	-16.4%
O=C1C2C3C=CC(C3=C(c3ccccc3)c3ccccc3)C2C(=O)N1Cc1ccccc1 (stereo unspecified)	2.3	u	-6.1	23.1µM*	u	u
Cc1cc(C)c(S(=O)(=O)NC2CC3CCC2C3)c(C)c1 (stereo unspecified)	-3.1	28.8%	-2.5	i	i	u
CCCc1[nH]n(-c2ccc(F)cc2)c(=O)c1C=NCC1CCCO1 (stereo unspecified)	6.9	2.6%	-9.2	i	i	-5.6%
CCOc1ccc(/C=N/NC(=O)C(C)N(c2ccc(OC)cc2)S(C)(=O)=O)cc1 (stereo unspecified)	10.3	-6.6%	0.1	i	i	-3.6%
O=C(COC(=O)COc1cccc(Br)c1)Nc1c(Cl)cccc1Cl	4.9	7.4%	-188.6*	i	i	u
Cc1cccc(CS(=O)(=O)Cc2ccc(C(=O)NC3CCCCC3)o2)c1	-17.9	17.5%	-0.9	i	i	u
COC(=O)c1ccccc1S(=O)(=O)N(Cc1ccco1)Cc1cc2cc(OC)ccc2[nH]c1=O	5.7	-1.9%	20.3	8.2µM*	i	-0.5%
O=C(COC(=O)c1cc(S(=O)(=O)N2CCCC2)ccc1O)Nc1ccccc1Br	-8.9	-1.1%	-8.9	i	u	-5.2%
Cc1ccc(C)c(N=Nc2ccc(O)c3ncccc23)c1	23.2	16.4µM*	-0.3	u	i	4.7%
S=c1nc(-c2ccccc2)[nH]c2ccccc12	30.9	2.3%	-10.8	i	i	-10.8%
O=C(NC1CCCCC1)c1ccc2c(c1)N(Cc1ccc(Cl)cc1)C(=O)c1ccccc1S2(=O)=O	x	x	x	i	i	x
Cc1cccc(S(=O)(=O)c2c(N)n(/N=C/c3ccco3)c3nc4ccccc4nc23)c1	4.9	u	5.4	3.66µM*	i	24.8%
O=C(O)c1ccccc1C(=O)NNc1ccc(Cl)cc1	1.9	4.61µM*	0.6	i	i	13.9%
Cc1ccccc1NC(=O)Cc1c[nH]c2ccccc12	-1.6	-0.1%	3.3	i	i	-0.4%
O=C(Nc1ccccc1Cl)c1ccc([N+](=O)[O-])o1	8.4	13µM*	-2.2	i	23.1µM*	7.31µM*
Cc1ccc(OCCOCCn2cnc3ccccc3c2=O)c([N+](=O)[O-])c1	-4.9	-11.7%	-0.9	u	i	-4.1%
CC(=O)c1ccc(Oc2cc(C)nc(N3CCOCC3)n2)cc1	-136.4*	-3.8%	-2.0	i	i	2.9%
Cc1sc2ncnc(N3CCC(C(=O)N(C)CC(=O)Nc4ccc(Cl)c(C(F)(F)F)c4)CC3)c2c1C	-15.0	u	4.7	i	20.6µM*	-423.0%
O=C1NC2(CCc3ccccc32)C(=O)N1CCOc1ccc(Cl)cc1 (stereo unspecified)	0.4	0.7%	-1.7	i	i	-1.2%
NC(=O)Nc1ccc(/C=C2\C=Cc3ccccc32)cc1	x	x	x	i	u	x
SMILES	KCNH2 3.1 inh	MCF10A rereplic	KCNH2 WT inh	KB-V1 cytotox	KB-3-1 tox	SW480 rerep
CC(=O)Nc1cccc(NC(=O)Nc2ccc(F)cc2F)c1	-4.4	-7.2%	2.0	i	i	19.5%
COc1cc(Br)c(CC2c3cc(OC)c(OC)cc3CCN2C)cc1OC (stereo unspecified)	5.3	-1.0%	-11.5	20.6µM*	i	0.3%
O=S(=O)(c1ccccc1)N(C1=NCCS1)S(=O)(=O)c1ccccc1	4.6	13.2%	10.5	20.6µM*	i	-0.4%
CC(C)Cc1cc(CN2CCC(CO)(Cc3cccc(C(F)(F)F)c3)CC2)[nH]n1	-82.5*	28.9%	-104.9*	i	u	u
O=C(CN1CCN(c2ccc(O)cc2)CC1)NC(c1ccccc1)c1ccccc1	-22.2	14.7%	25.8	i	i	u
COc1cccc(CNC(=O)COC(=O)CNC(=O)c2ccc(-c3ccccc3)cc2)c1	-4.1	1.9%	11.4	u	i	-6.2%
CC/C(=N\NC(=O)c1c(-c2ccccc2)noc1C)c1ccc(C)o1	-6.6	17.1%	1.1	13µM*	i	1.7%
Cc1ccc(S(=O)(=O)NC(CC(C)C)C(=O)N2CCCCCCC2)cc1 (stereo unspecified)	15.3	3.1%	-5.3	u	i	-52.9%
Cc1ccc(NC(=S)c2nc3ccccc3[nH]2)cc1	-19.8	u	-21.0	23.1µM*	u	-5.0%
CCOc1ccc2c(c1)C(=O)C(=O)N2CC1COc2ccccc2O1 (stereo unspecified)	-3.3	u	5.8	i	13µM*	8.2µM*
O=C(CN1CCCCCC1)N/N=C/c1ccc(Cl)c(Cl)c1	-75.5*	-6.9%	-0.7	i	i	-4.2%
c1ccc(Nc2cc(-c3ccccc3)nc3ncnn23)cc1	-3.9	u	-4.8	14.6µM*	i	u
COc1cc2c(cc1OC)CN(C(=O)c1ccc3nc[nH]c3c1)CC2	10.4	8.2µM*	-2.0	i	u	5.8µM*
O=C(NC(Cc1ccccc1)C(=O)O)/C(=C\c1ccc(Cl)cc1)NC(=O)c1ccccc1 (stereo unspecified)	-13.8	-2.3%	-92.0*	u	i	3.1%
COn1c2c(c3c4nonc4ccc31)CCCC2	-11.4	9.7%	-5.0	18.4µM*	i	3.0%
CC[C@]12c3[nH]c4ccc(Cl)cc4c3CCN1C(=O)[C@@H](CC(=O)NCC13CC4CC(CC(C4)C1)C3)C[C@@H]2C(=O)N1CCN(C(=O)c2ccco2)CC1	-26.4	20.6µM*	5.6	u	u	u
Fc1ccc(NC(=S)Nc2ccc(Cl)cc2Cl)cc1	19.1	19.7%	12.9	i	u	-6.5%
CCN(CC)c1ccc(NS(=O)(=O)c2ccc(-c3cnc(C4CC4)o3)cc2)c(C)c1	x	x	x	i	i	x
